High-throughput results as filed in PubChem BioAssay.
Measles CPE: protection of cells from measles virus. Measles virus-infected cells, CPE protection, absorbance. 1.5% of 140,000 active. protection (pct of control), % at 4 µM. AID 841; in the data active = protection mostly above about 24%, no sharp cut-off; inactive = mostly below about 26%
PTPN22 inh 2: LYP (human) phosphatase inhibition; 0.21% of 96,000 active; Q9Y2R2; AID 640; recombinant LYP catalytic domain, DiFMUP fluorescence; inhibition, % at 2 µM;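 active = inhibition at 2 µM at or above a set limit, the screen mean plus 3 SD, cut at about 24% in these data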
Target sequence (Q9Y2R2 whole entry, looked up, the tested form may be a part): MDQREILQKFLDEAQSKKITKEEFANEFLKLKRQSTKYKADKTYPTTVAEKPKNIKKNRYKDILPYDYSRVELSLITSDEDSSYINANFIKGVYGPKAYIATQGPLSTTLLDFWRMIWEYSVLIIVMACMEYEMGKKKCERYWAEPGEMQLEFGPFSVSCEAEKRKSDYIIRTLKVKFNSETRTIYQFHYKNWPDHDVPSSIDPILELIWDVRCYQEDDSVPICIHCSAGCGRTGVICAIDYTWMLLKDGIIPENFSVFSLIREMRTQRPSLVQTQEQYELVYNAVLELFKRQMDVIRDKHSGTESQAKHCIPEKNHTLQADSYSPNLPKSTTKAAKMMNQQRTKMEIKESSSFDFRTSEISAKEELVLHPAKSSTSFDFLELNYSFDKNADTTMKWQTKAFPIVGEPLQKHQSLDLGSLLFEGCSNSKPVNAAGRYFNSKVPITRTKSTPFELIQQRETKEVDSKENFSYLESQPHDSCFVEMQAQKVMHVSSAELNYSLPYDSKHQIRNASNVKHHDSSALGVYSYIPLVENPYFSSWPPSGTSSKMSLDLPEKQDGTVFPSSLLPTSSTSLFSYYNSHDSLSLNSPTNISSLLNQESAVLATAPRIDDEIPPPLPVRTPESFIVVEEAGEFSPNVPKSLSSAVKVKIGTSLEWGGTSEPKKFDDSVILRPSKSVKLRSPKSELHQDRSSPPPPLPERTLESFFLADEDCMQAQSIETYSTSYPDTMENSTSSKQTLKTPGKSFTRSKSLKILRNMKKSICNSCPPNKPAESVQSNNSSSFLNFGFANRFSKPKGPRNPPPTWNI
LYP act: activators of human LYP (PTPN22) phosphatase; Q9Y2R2; recombinant LYP, DiFMUP fluorescence; 0 = plate median, 100 = signal doubled; activation, % at 2 µM; 0.11% of 96,000 active;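 active = activation at 2 µM above a set limit, the mean plus 5 SD, cut at about 37% in these data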
Numbers stand for hits; n = inactive; x = no result shown. Only some compounds are listed: those with a hit (about 1.7% of all), similar ones and a draw of the others.

SMILES	Measles CPE	PTPN22 inh 2	LYP act
CN(C(=O)CSc1nnc(Nc2ccccc2)s1)c1c(N)n(Cc2ccccc2)c(=O)[nH]c1=O	n	n	n
CCCCCCn1c(SCC(C)C)nc2c1c(=O)[nH]c(=O)n2C	n	n	n
CCn1c(SCC(N)=O)nc2sc3c(c2c1=O)CCCC3	n	n	n
CN(C)S(=O)(=O)c1ccc2nnn(OCC(=O)NC34CC5CC(CC(C5)C3)C4)c2c1	n	x	x
CCOc1ccc(N(CC(=O)Nc2cccc(OC)c2)S(=O)(=O)c2c(C)noc2C)cc1	n	n	n
Cn1c(CNc2ccc(Cl)cc2)nnc1SCc1ccccc1	n	n	n
Cn1c(CNS(=O)(=O)c2ccc(Cl)cc2)n[nH]c1=S	n	n	n
O=C(O)C1CCCN1C(=O)Oc1ccccc1 (stereo not given)	n	n	n
O=C(OCC(=O)N1CCCc2ccccc21)c1cccnc1Cl	38.6	x	x
CSc1cc(C)n(-c2ccc(Cl)cc2)c(=S)c1C(C)=O	n	n	n
CC(=O)Oc1ccc2oc(C)c(C(=O)N3CCOCC3)c2c1	39	n	n
Cc1ccc(/C=N/NC(=O)C2CC(=O)N(c3ccccc3)C2)s1 (stereo not given)	n	x	x
CCOc1ccc(CCn2c(-c3ccco3)nc3ccccc3c2=O)cc1OCC	44	n	n
CCOc1ccc(CN2CCC(C(=O)N3CCN(c4ccccc4F)CC3)CC2)cc1OC	n	x	x
CC1CCCCN1C(=O)c1ccccc1NC(=O)c1ccco1 (stereo not given)	n	x	x
CCn1nc(C(=O)OCC(=O)c2cc(C)n(Cc3cccs3)c2C)c2ccccc2c1=O	n	24.2	n
COc1ccccc1-c1nnc(SCc2ccccn2)n1C	n	n	n
COc1ccc(N2CCN(C(=O)c3ccc(NS(=O)(=O)c4ccc(F)c(F)c4)cc3)CC2)cc1	n	n	n
Cc1c(/C=N/NC(=O)CNc2ccccc2)c2ccccn2c1C(=O)c1ccccc1	23	x	x
Cc1cc(C)c(NC(=O)c2cc3c(nc4sccn43)s2)c(C)c1	28.0	n	n
Cc1c(Cc2ccccc2)c(=O)oc2c(CN(C)C)c(O)c(Cl)cc12	n	x	x
COc1cc(CNc2ccc(C(=O)O)cc2)cc(Br)c1OCC(=O)NC(C)(C)C	35.5	x	x
COc1ccc(C2CC(c3ccccc3OC(C)=O)=NN2C(=O)/C=C/c2ccccc2)cc1 (stereo not given)	n	x	x
CNc1ccc(Br)cc(C(=O)/C=C/c2ccc(OC)cc2)c1=O	n	x	x
CCOc1ccc(-c2nnc3ccc(SCC(=O)Nc4nc5ccccc5s4)nn23)cc1	n	x	x
SMILES	Measles CPE	PTPN22 inh 2	LYP act
O=C(CCN1C(=O)c2ccccc2C1=O)Oc1ccc2ccccc2c1	n	75	n
O=C(Nc1ccccc1O)c1ccccc1O	n	n	n
CC(C)CNC(=O)c1ccccc1NC(=O)c1ccc(CN2CCOCC2)cc1	n	n	n
CCN1CNC(=S)N(c2cccc(C)c2C)C1	n	n	n
Cc1cccc(NC(=O)c2ccc(S(=O)(=O)C(F)F)cc2)c1C	n	x	x
Cc1cc(C)cc(NC(=O)C(Nc2ccccc2)c2ccccc2)c1 (stereo not given)	46	x	x
CCOc1ccc(C(=S)N2CCCC2)cc1OC	n	x	x
CC1Cc2ccccc2N1C(=O)CSc1nnc2c(n1)[nH]c1ccccc12 (stereo not given)	n	n	n
CC(=O)C1=C(O)CCC1=NCCc1ccccc1	29	n	n
CCOC(=O)Cc1csc(NC(=O)C2C3C=CC(C3)C2C(=O)O)n1 (stereo not given)	n	n	n
CCn1c(-c2cc(Cl)ccc2OC)n[nH]c1=S	n	n	n
Cc1cc(NS(=O)(=O)c2ccc(NC(=O)c3cc(-c4ccccc4Cl)nc4ccccc34)cc2)no1	n	x	x
CC(NS(=O)(=O)c1ccc(CCC(=O)NCc2ccco2)cc1)c1ccccc1 (stereo not given)	n	x	x
CCCCNS(=O)(=O)c1ccc(NC(=O)C2c3ccccc3Oc3ccccc32)cc1	n	x	x
CN1CCN(Cc2ccc(-c3ccc(Cl)cc3)o2)CC1	n	n	n
CS(=O)(=O)Nc1cccc(C(=O)CC2(O)C(=O)Nc3ccccc32)c1 (stereo not given)	n	n	n
CCN(CC)S(=O)(=O)c1ccc2c(c1)c(=O)c(C(=O)NCc1cccs1)cn2C	n	x	x
N#CC(C#N)=C1NC2(CCCC2)Cc2ccccc21	n	x	x
COc1ccccc1N(CC(=O)Nc1ccc(S(=O)(=O)N2CCCCC2)cc1)S(C)(=O)=O	64.9	n	n
COc1cc(/C=N/Nc2nc(C)cc(C)n2)ccc1OC(=O)c1ccco1	n	x	x
O=C(N/N=C/c1ccc2c(c1)OCO2)c1ccccn1	92.4	n	n
O=Cc1cc([N+](=O)[O-])ccc1N1CCOCC1	33.1	x	x
COc1cccc(OCC(O)CN(CCO)Cc2ccccc2)c1 (stereo not given)	32.2	n	n
CCOc1cc(/C=N/O)ccc1OCc1ccc(F)cc1	n	x	x
CCN(CC)S(=O)(=O)c1cc(C(=O)Oc2cccc(-c3cnc4ccccc4n3)c2)ccc1Br	n	n	n
SMILES	Measles CPE	PTPN22 inh 2	LYP act
CCCCCNc1c(C(=O)OCC)c(=O)[nH]c2ccccc12	35.6	x	x
O=C(Oc1ccc(Br)cc1C(=S)N1CCCC1)c1ccccc1Cl	n	n	n
O=C(NCCCn1ccnc1)c1cc2ccccc2oc1=O	n	x	x
OC1(c2ccccc2F)CCN(Cc2nnc(-c3ccccc3)o2)CC1	81	n	n
COc1ccc(C2CC23N=C(c2ccccc2)OC3=O)cc1 (stereo not given)	43	x	x
O=C(O)CC(NC(=O)OCc1ccccc1)c1ccccc1 (stereo not given)	20	n	n
COc1ccccc1OCc1nnc(SCC(=O)NCc2ccco2)n1Cc1ccco1	n	26	n
Cc1nc(Nc2ccccc2)[nH]c(=O)c1CCC(C)C	n	n	n
CN(CCOc1ccc(-c2ccn(S(=O)(=O)c3c(Cl)cccc3Cl)n2)cc1)c1ccccn1	n	n	n
COCCCNC(=O)CCc1ccc(S(=O)(=O)Nc2ccc(C)cc2)cc1	n	n	n
COc1ccc(S(=O)(=O)Nc2ccc(S(=O)(=O)N3CCCC3)cc2)cc1	n	n	n
CN(C)c1ccc(/C=N/NC(=O)C2COc3ccccc3O2)o1 (stereo not given)	17	x	x
CC1=NN(c2ccc([N+](=O)[O-])cc2)C(=O)/C1=C\N(C)C	n	x	x
COc1cc(/C(C)=N/NC(=S)NC(C)C)cc(OC)c1OC	n	x	x
Cc1nc2ncnn2c(C)c1CCC(=O)N1CCc2ccccc21	39.6	x	x
N#CCCN1CCN(S(=O)(=O)c2ccc(S(=O)(=O)N3CCOCC3)cc2)CC1	28.1	x	x
O=C(CN(Cc1ccccc1)S(=O)(=O)c1ccccc1)N1CCOCC1	38	n	n
COc1ccc(C2=NC(c3ccccc3)CO2)cc1 (stereo not given)	n	x	x
CC(=NCCc1ccccc1)C1=C(O)CCC1=O	n	n	n
CCNc1nnc(-c2ccc(C)cc2)o1	38.6	n	n
COc1ccc(/C(=C/c2ccc(OC(F)F)c(OC)c2)C(=O)O)cc1OC	60.0	x	x
CC(=O)c1c(O)cc(=O)n(-c2ccccc2)c1-c1ccc(Cl)cc1	n	x	x
CC1CCC(C(C)C)C(OC(=O)COC(=O)c2cccn2C)C1 (stereo not given)	n	n	n
CC1(C)NC(=O)N(CN2C(=O)NC(C)(C)C2=O)C1=O	n	n	n
CCOc1ccccc1Nc1nc(N)nc(CSc2nccc(C)n2)n1	24.4	n	n
COc1ccccc1/C=C\C=N\n1c(C2CCCCC2)n[nH]c1=S	n	25	n
Cn1c(C(=O)NCC2CCCO2)cc2oc3ccccc3c21 (stereo not given)	n	x	x
